Unmarked numbers belong to inactive results. Calls come from the whole dose curve; as a rule, active = well fitted curve in the direction sought with a large enough effect in the repeat runs; inconclusive = weak or mixed curves; inactive = flat fitted curve, though single readings scatter. Non-standard residues stand in square brackets, D forms with d. Residues, ends and D or L forms follow the SMILES beside them. *: point of attachment. Sta = CC(C)C[C@H](N)[C@@H](O)CC(=O)O; Isovaleryl = CC(C)CC(=O)*
% is set by controls: 0 for no effect and ±100 for the full control effect.

The test is described as follows: qHTS assay to test for compound auto fluorescence at 535 nm (green) in HepG2 cells (AID 720675). The settings on record: green autofluorescence 485/535 nm, 1 h; series mostly up to 91.3 µM; fluorescence, % of fluorescein control: at the top concentration. From the text: National Center for Advancing Translational Sciences [NCATS]
NIH Chemical Genomics Center [NCGC]
U.S. Environmental Protection Agency [EPA]
National Institutes of Environmental Health Sciences [NIEHS]
National Toxicology Program [NTP]
U.S. Food and Drug Administration [FDA]
Compound auto fluorescence often interferes with screening of the compound library against various biological targets and signaling pathways. Some of these compounds may have fluorophoric properties. Such properties may interfere with the assay outputs resulting in false positives and/or negatives. To decrease such complications and ensure the compound activities are relevant in terms of biological response, the Tox21 10K compound library was screened for auto fluorescence.
From the fluorophores used as reporter signals in our screening assays, the auto fluorescence equivalencies of compounds against three fluorophores have been evaluated: Triamterene, Fluorescein and Rose Bengal sodium for blue, green and red fluorescence, respectively. The fluorescence intensities were measured using Excitation/Emission wavelengths at 405/460nm, 485/535nm and 540/590nm for blue, green and red labels, respectively. This assay includes the green fluorescence data.
Tox21 Assay Protocol Summary:
2,000 HepG2 cells in 5 uL of culture medium (MEM containing 10% FBS) per well were dispensed into black wall/clear bottom 1536-well plates using a Multidrop Combi Dispenser (ThermoFisher Scientific, Waltham, MA). The assay plates were incubated overnight at 37 C to allow cell attachment to the well bottom, followed by the transfer of 23 nL compound or DMSO vehicle by a pintool work station (Kalypsys , San Diego, CA). After the assay plates were incubated for 1 hr at 37 C and 5% CO2, fluorescence intensities in the assay plates were measured by an Envision (PerkinElmer, Shelton, CT) plate reader using three labels for measuring blue, green and red fluorescence at […] 460, 535 and 590 nm respectively.
With `O=C(O)Cc1ccccc1Oc1ccc(Cl)cc1Cl`, the “fluorescence, % of fluorescein control” value was -0.0948% [at 46 µM].
Then `O=S(=O)(O)c1cc(I)c(O)c2ncccc12`, with -0.16% [at 46 µM].
Then `COC(=O)c1ccc(C(=O)O)cc1`, with -0.0015%; and `Cc1nnc(C(=O)NC(C)(C)c2nc(C(=O)NCc3ccc(F)cc3)c(O)c(=O)n2C)o1`, with -0.163% [at 46 µM]; and `CCOC(=O)COc1ccc2c(C)c(CCN(CC)CC)c(=O)oc2c1Cl`, with -0.058% [at 46 µM].
In the case of `CC(C)(C)OC(=O)c1ccccc1C(=O)O`, the “fluorescence, % of fluorescein control” value was 0.0163%.
With `Cc1ccc2cccnc2c1`, the “fluorescence, % of fluorescein control” value was -0.0203%.
As for `CN1C(CCl)Nc2cc(Cl)c(S(N)(=O)=O)cc2S1(=O)=O` (stereo not given), the “fluorescence, % of fluorescein control” value is -0.0305% [at 46 µM].
Then `CC(C)CC(=O)N[C@H](C(=O)N[C@H](C(=O)N[C@@H](CC(C)C)[C@@H](O)CC(=O)N[C@@H](C)C(=O)N[C@@H](CC(C)C)[C@@H](O)CC(=O)O)C(C)C)C(C)C` (Isovaleryl-VV[Sta]A[Sta]-OH), with 0.0505% [at 46 µM]; and `CN(C)c1cc(NC(=O)CNC(C)(C)C)c(O)c2c1C[C@H]1C[C@H]3[C@H](N(C)C)C(=O)C(C(N)=O)=C(O)[C@@]3(O)C(=O)C1=C2O`, with 0.203% [at 46 µM]; and `Cc1ccc(OC(=O)CC(C)C)cc1`, with 0.161%.
Turning to `CCNC(=O)C(C)OC(=O)Nc1ccccc1` (stereo not given), the “fluorescence, % of fluorescein control” value is -0.106%.
In the case of `CC(=O)c1ccc2ccc3ccccc3c2c1`, the “fluorescence, % of fluorescein control” value was -0.0044%.
Then `CC(O)C(CO)C(C)O` (stereo not given), with -0.0245% [at 95.7 µM]; and `CCCCCCCC(=O)N(C)C`, with -0.0787%; and `O=C(O)/C=C(\CC(=O)O)C(=O)O`, with -0.0589% [at 46 µM].
With `CCN1CCN(C(=O)N[C@@H](C(=O)N[C@@H]2C(=O)N3C(C(=O)O)=C(CSc4nnnn4C)CS[C@H]23)c2ccc(O)cc2)C(=O)C1=O`, the “fluorescence, % of fluorescein control” value is 0.0493% [at 46 µM].
Then `CC(C)(C)C(=O)NCCCC(=O)O`, with -0.0437% [at 46 µM]; and `NC(=O)CC[C@@H](N)C(=O)O`, with -0.0085% [at 46 µM]; and `CC(C)(O)CCCC1=CCC(C=O)CC1` (stereo not given), with -0.0189% [at 95.7 µM].
Then `O=Cc1ccccc1S(=O)(=O)O`, with 0.0989%; and `Nc1cc(S(=O)(=O)O)ccc1O`, with 0.156%; and `CN(C)CCc1c[nH]c2ccc(CS(=O)(=O)N3CCCC3)cc12`, with -0.013% [at 46 µM].
As to `CC(=O)OC/C=C(/C)CCC=C(C)C`, the “fluorescence, % of fluorescein control” value was 0.0233%.
Then `Cc1ccc(S(=O)(=O)NC(=O)NN2CC3CCCC3C2)cc1` (stereo not given), with 0.0063% [at 18.6 µM]; and `C=CCN(CC=C)CC=C`, with -0.0406%.
Then `CCCC(=O)C(CC)Sc1ccoc1C` (stereo not given), with 0.0275%; and `CC(=O)SCC(CC(=O)c1ccc(C)cc1)C(=O)O` (stereo not given), with -0.0958% [at 46 µM].
Regarding `C=CCON/C(CCC)=C1\C(=O)CC(C)(C)C(C(=O)OC)=C1O`, the “fluorescence, % of fluorescein control” value was -0.0483%.
Then `CCOC(=O)c1ccc(N(C)C)cc1`, with 0.0243%; and `CCC(=O)OCCOc1ccccc1`, with -0.0239%; and `c1coc(Cn2cccc2)c1`, with 0.099%.
Then `Cc1ccccc1OCC(=O)O`, with 0.0027%; and `CC(C)(O)c1ccc(C(C)(C)O)cc1`, with 3.5e-05%.
`CCCCCCCCCCCCCCCC(=O)OC`: the fluorescence, % of fluorescein control was -0.0233% [at 18.6 µM].
Then `CCCCCC(CC)OC(=O)CCCOc1ccc(Cl)cc1Cl` (stereo not given), with 0.0894%.
Then `CCCCN1C(=O)c2ccccc2C1=O`, with -0.0139% [at 95.7 µM]; and `O=C(c1ccccc1)c1cccc(O)c1`, with 0.0232% [at 95.7 µM]; and `CC(CN1CC(=O)NC(=O)C1)N1CC(=O)NC(=O)C1` (stereo not given), with 0.0134%.
Then `CC(C)OCCO`, with 0.0207%.
